According to PubChem BioAssay (NCATS):
Records with an inconclusive call do not appear. Calls of active or inactive are those of the source. Unless noted, the call rests on the fitted dose curve; in most records, active means well fitted curve in the direction sought with a large enough effect; inconclusive means small, poorly fitted or top-dose-only effect, or another doubt; inactive means no such curve, though single readings can be large; an effect the other way counts as inactive or inconclusive.

Key:
[1] = qHTS assay for small molecule antagonists of peroxisome proliferator-activated receptor delta signaling (AID 588535; active means well fitted inhibition curve with a large enough effect in the signal ratio, with a control signal flat, not every such curve was filed as active; the % refers to the signal ratio;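 on max response: cells co-treated with a PPAR-delta agonist as stimulator during compound exposure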); details: HEK293T PPARd-UAS-bla, beta-lactamase FRET ratio, 18 h; 460 nm channel
In short: (§1)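 Cells were seeded at 4000 per well in assay medium containing 2% charcoal/dextran FBS and held 5 hrs at 37 C. Compounds were then added for 18 hrs. CCF4 substrate was applied for 2 hrs at room temperature before fluorescence reading.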

[2] = biological target: Peroxisome proliferator-activated receptor delta (Homo sapiens) (UniProt Q03181); assay: as above; details: HEK293T PPARd-UAS-bla, beta-lactamase FRET ratio, 18 h; series mostly up to 76.7 µM
Chain of Peroxisome proliferator-activated receptor delta (Homo sapiens) (Q03181 whole entry, looked up): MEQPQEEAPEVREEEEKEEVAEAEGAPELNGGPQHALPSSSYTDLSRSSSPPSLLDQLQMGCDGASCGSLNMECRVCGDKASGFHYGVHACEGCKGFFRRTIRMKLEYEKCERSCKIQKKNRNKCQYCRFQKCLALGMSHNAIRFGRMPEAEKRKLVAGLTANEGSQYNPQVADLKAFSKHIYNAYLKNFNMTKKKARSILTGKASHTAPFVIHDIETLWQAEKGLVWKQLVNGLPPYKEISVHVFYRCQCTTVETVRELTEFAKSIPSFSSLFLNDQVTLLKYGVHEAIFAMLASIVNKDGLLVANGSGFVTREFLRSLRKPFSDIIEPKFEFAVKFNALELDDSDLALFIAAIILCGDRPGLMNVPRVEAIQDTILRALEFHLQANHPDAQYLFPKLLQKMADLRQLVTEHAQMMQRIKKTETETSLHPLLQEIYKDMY
In short: as §1

[3] = biological target: Peroxisome proliferator-activated receptor gamma (Homo sapiens) (UniProt P37231); assay: qHTS assay for small molecule agonists of peroxisome proliferator-activated receptor gamma signaling (AID 588536; active means well fitted curve in the direction sought with a large enough effect in the signal ratio, with a control signal flat, not every such curve was filed as active; the % refers to the signal ratio;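 further: 0% = DMSO basal wells and 100% = rosiglitazone at 2 µM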); details: HEK293 PPARg-UAS-bla, beta-lactamase ratio, 16 h, percent of rosiglitazone response, DMSO as zero; series mostly up to 76.7 µM
Chain of Peroxisome proliferator-activated receptor gamma (Homo sapiens) (P37231 whole entry, looked up): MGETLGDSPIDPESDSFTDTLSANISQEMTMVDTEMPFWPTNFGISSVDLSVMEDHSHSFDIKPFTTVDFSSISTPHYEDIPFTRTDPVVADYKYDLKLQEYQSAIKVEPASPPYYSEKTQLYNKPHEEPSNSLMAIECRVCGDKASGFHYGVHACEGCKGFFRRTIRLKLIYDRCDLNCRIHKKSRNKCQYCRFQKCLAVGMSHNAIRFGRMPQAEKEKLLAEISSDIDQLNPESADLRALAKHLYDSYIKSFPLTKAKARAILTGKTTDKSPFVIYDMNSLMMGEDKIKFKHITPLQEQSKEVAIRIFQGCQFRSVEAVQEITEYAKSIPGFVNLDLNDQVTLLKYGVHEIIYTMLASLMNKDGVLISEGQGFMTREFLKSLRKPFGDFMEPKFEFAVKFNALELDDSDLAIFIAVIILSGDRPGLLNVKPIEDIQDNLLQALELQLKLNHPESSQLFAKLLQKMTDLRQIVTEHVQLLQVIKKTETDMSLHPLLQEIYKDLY
In short: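 GeneBLAzer PPAR-gamma-UAS-bla HEK293 cells in 1% charcoal/dextran-treated FBS medium were treated 16 h at 37 C with compounds. Beta-lactamase activity was read by CCF4 ratio (460/530 nm). Response was normalized to 2 uM rosiglitazone (100%) and DMSO, then Hill-fitted for EC50 and efficacy.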

[4] = biological target: Vitamin D3 receptor (Homo sapiens) (UniProt P11473); assay: qHTS assay for small molecule antagonists of vitamin D receptor signaling (AID 588541; calls by dose curve;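 further: receptor activated by calcitriol during compound treatment; on the % scale 0 is the no-effect control and ±100 the full control effect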); details: HEK293T VDR-UAS-bla, beta-lactamase ratio, antagonist mode; series mostly up to 76.7 µM
Chain of Vitamin D3 receptor (Homo sapiens) (P11473 whole entry, looked up): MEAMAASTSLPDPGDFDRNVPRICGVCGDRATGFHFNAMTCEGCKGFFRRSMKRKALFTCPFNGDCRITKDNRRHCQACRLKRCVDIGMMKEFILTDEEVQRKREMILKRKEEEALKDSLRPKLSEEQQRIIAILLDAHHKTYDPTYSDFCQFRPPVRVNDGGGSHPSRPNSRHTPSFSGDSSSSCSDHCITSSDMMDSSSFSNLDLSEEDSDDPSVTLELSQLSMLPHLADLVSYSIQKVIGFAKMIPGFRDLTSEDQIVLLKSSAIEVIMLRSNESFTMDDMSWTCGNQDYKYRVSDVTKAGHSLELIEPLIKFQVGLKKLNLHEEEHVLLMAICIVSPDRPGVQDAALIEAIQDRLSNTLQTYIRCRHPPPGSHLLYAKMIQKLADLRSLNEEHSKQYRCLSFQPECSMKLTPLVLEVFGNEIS
In short: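 VDR-UAS-bla HEK293T cells in 2% charcoal-stripped FBS were stimulated with 1-alpha,25-dihydroxyvitamin D3 (3 nM final) plus compound for 16 h at 37 C. The beta-lactamase CCF4 readout was normalized to 50 nM agonist and DMSO, and Hill fits gave IC50.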

[5] = biological target: Vitamin D3 receptor (Homo sapiens) (UniProt P11473); assay: qHTS assay for small molecule agonists of vitamin D receptor signaling (AID 588543; calls by dose curve;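 further: 0% = DMSO basal and 100% = reference agonist control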); details: HEK293T VDR-UAS-bla, beta-lactamase ratio, 16 h; series mostly up to 76.8 µM
In short: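 β-lactamase reporter, VDR-UAS-bla HEK293T, agonist mode. Cells plated 5 h at 37 °C, compound titration 16 h at 37 °C, CCF4 dye 2 h RT, ratio 460/530 nm. Hill fit → EC50, efficacy vs 50 nM 1α,25-(OH)2D3.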

[6] = qHTS assay for small molecule agonists of retinoid X receptor alpha signaling (AID 588544); details: HEK293T RXRa-UAS-bla, beta-lactamase reporter, 18 h; 530 nm emission
[7] = biological target: Thyroid hormone receptor beta (Homo sapiens) (UniProt P10828); assay: qHTS assay for small molecule agonists of thyroid hormone receptor beta signaling (AID 588545; calls by dose curve;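 further: 0% = DMSO only and 100% = 10 nM T3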); details: TR-UAS-bla GripTite HEK 293, beta-lactamase ratio, agonist mode, 18 h, percent of T3 response, DMSO as zero; series mostly up to 76.7 µM
Chain of Thyroid hormone receptor beta (Homo sapiens) (P10828 whole entry, looked up): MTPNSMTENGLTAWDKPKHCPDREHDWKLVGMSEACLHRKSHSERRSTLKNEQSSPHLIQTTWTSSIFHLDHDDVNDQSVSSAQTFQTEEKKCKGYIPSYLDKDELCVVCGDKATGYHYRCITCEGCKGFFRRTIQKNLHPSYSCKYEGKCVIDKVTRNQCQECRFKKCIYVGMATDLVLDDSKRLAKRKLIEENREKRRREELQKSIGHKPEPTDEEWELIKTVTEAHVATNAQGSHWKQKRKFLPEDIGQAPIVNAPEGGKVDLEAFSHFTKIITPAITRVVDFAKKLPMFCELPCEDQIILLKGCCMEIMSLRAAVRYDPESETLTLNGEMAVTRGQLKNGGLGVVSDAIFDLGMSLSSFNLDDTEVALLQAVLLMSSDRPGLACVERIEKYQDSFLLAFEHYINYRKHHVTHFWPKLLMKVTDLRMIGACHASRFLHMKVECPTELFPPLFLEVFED
In short: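 TR-UAS-bla-GripTite HEK 293 cells in medium with 2% charcoal/dextran FBS, 0.1 mM NEAA and 1 mM sodium pyruvate were treated with titrated compounds for 18 hrs at 37 C. Beta-lactamase reporter was read with CCF4 dye (ex 405, em 460/530 nm); EC50 from Hill fits.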

[8] = qHTS assay for small molecule antagonists of retinoid X receptor alpha signaling (AID 588546; active means well fitted inhibition curve with a large enough effect in the signal ratio, with a control signal flat, not every such curve was filed as active; the % refers to the signal ratio;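 further: cells stimulated with 9-cis-retinoic acid as agonist; on the % scale 0 is the no-effect control and ±100 the full control effect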); details: HEK293T RXRa-UAS-bla, beta-lactamase ratio, antagonist mode; measured here: W530 green channel, cytotoxicity proxy
In short: (§2)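 Beta-lactamase reporter inhibition, read as CCF4 fluorescence ratio (ex 405, em 460/530 nm) after 2 h at RT. HEK293T UAS-bla cells, 2500/well, were stimulated with 9-cis-RA at 500 or 100 nM final alongside test compound for 18 h at 37 C.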

[9] = biological target: Retinoic acid receptor RXR-alpha (Homo sapiens) (UniProt P19793); assay: as above; details: HEK293T RXRa-UAS-bla, beta-lactamase ratio, antagonist mode
Chain of Retinoic acid receptor RXR-alpha (Homo sapiens) (P19793 whole entry, looked up): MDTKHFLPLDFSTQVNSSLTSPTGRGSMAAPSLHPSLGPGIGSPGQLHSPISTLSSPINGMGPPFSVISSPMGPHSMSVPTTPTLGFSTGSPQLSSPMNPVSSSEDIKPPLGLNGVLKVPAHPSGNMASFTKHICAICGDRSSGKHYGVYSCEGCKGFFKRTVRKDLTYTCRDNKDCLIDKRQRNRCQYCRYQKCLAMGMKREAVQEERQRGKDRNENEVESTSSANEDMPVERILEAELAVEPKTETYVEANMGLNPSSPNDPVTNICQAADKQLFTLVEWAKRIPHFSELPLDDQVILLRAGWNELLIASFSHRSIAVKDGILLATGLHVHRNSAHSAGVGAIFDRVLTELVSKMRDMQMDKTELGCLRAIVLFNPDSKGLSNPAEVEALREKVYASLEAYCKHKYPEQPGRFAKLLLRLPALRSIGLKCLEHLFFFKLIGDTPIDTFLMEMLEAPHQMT
In short: as §2

[10] = biological target: Thyroid hormone receptor beta (Homo sapiens) (UniProt P10828); assay: qHTS assay for small molecule antagonists of thyroid hormone receptor beta signaling (AID 588547; active means well fitted inhibition curve with a large enough effect in the signal ratio, with a control signal flat, not every such curve was filed as active; the % refers to the signal ratio;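 further: cells stimulated with 0.4 nM T3 agonist during compound exposure; on the % scale 0 is the no-effect control and ±100 the full control effect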); details: TR-UAS-bla HEK293, beta-lactamase ratio, antagonist mode, 18 h
In short: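 TR-UAS-bla GripTite HEK293 cells in 2% charcoal/dextran FBS medium; compounds 0.59 nM to 92 uM with T3 at 0.4nM final, 18 h at 37 C. Beta-lactamase read by CCF4 fluorescence (460/530 nm); Hill fits gave IC50 and efficacy.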

[11] = qHTS assay for small molecule agonists of the antioxidant response element (ARE) signaling pathway (AID 651741; active means well fitted activation curve with a large enough effect in the signal ratio; the % refers to the signal ratio; further: % of control where 0% means no effect); details: HepG2 ARE-bla reporter, beta-lactamase FRET ratio, 16 h; series mostly up to 96 µM
In short: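 HepG2 ARE-bla cells plated at 2,000 cells/well and incubated 5 h at 37 C/5% CO2 received 23 nL compound in DMSO. After 16 h at 37 C, LiveBLAzer B/G FRET substrate was applied for 2 h at room temperature and fluorescence read.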

[12] = qHTS assay for small molecule activators of the nuclear factor-kappa B (NF-kB) signaling pathway (AID 651749; active means well fitted activation curve with a large enough effect in the signal ratio; the % refers to the signal ratio; further: % of control where 0% means no effect); details: NF-kB-bla ME-180 cells, beta-lactamase FRET ratio, 16 h; stronger effect = higher value
In short: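 Incubation lasted 16 hr at 37C in 5% CO2 after 23 nL compound addition to ME-180 NF-kB-bla cells. Activation appears as beta-lactamase-mediated FRET loss.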

[13] = qHTS assay for environmental chemicals that activate the Aryl hydrocarbon Receptor (AhR) signaling pathway (AID 651777); details: 1A2-DRE human hepatoma cells, luciferase, 24 h; activation: stronger effect = higher value; further: % of control where 0% means no effect; nearly all actives have a fitted effect of over 15% in size
In short: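 Following a 24 hr incubation with test chemicals at 37 C and 5% CO2, 1A2-DRE human hepatoma cells received One-Glo reagent; after 30 min at room temperature, luciferase output reflected CYP1A2 induction via AhR.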

[14] = biological target: Peroxisome proliferator-activated receptor alpha (Homo sapiens) (UniProt Q07869); assay: qHTS assay for small molecule agonists of the peroxisome proliferator-activated receptor alpha (PPARalpha) signaling pathway (AID 651778); details: PathHunter PPARalpha complementation, chemiluminescence, 6 h; max response: stronger effect = higher value; further: % of control where 0% means no effect
Chain of Peroxisome proliferator-activated receptor alpha (Homo sapiens) (Q07869 whole entry, looked up, the tested form may be a part): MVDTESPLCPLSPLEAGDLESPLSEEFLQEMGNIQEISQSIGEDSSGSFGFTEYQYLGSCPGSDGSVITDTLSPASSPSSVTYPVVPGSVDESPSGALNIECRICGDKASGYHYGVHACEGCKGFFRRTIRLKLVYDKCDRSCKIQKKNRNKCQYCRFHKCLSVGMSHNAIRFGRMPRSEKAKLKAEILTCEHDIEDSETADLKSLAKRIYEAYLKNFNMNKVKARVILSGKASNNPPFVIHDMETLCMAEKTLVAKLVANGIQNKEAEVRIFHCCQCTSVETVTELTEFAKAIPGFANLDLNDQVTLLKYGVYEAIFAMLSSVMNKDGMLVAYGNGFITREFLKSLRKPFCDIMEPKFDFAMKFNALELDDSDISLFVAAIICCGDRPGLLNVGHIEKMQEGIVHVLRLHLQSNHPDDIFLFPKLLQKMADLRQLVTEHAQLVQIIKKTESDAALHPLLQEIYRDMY
In short: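 Enzyme-fragment complementation assay in which ligand-bound PPARalpha translocates and forms an active enzyme that generates chemiluminescence. Cells were plated overnight, exposed to compound for 6 hr at 37 C, and then given detection reagent for 60 min at room temperature.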

[15] = qHTS assay for small molecule agonists of the antioxidant response element (ARE) signaling pathway measured by Nrf2-dependant transcriptional activity (AID 720636; active means well fitted curve in the direction sought with a large enough effect in the repeat runs; an effect the other way counts as inactive or inconclusive;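 further: HepG2 cells with an ARE-driven luciferase reporter; % of control where 0% means no effect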); details: ARE-luc HepG2, Nrf2 luciferase reporter, 16 h; series mostly up to 92.4 µM
In short: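 ONE-Glo luminescence, read 30 min after reagent addition at room temperature, reflected ARE reporter activity in HepG2 cells that had been incubated with compound for 16 hr at 37 C in 1% dialyzed FBS.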

[16] = qHTS assay for cell viability of HEK293 cells (AID 743288); details: ATP luminescence (CellTiter-Glo), 18 h; max response: stronger effect = lower value; further: on the % scale 0 is the no-effect control and ±100 the full control effect; nearly all actives have a fitted effect of over 50% in size
In short: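 Environmental chemicals tested in qHTS format against parental HEK293 cells; 18 h treatment, 37 C; read-out ATP luminescence (CellTiter-Glo), 30 min RT development.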

[17] = qHTS assay for cell viability of the p53RE-bla HCT-116 cell line (AID 743292); details: p53RE-bla HCT-116 viability, ATP luminescence, 16 h; series mostly up to 95 µM; further: on the % scale 0 is the no-effect control and ±100 the full control effect; nearly all actives have a fitted effect of over 55% in size
In short: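 After plating at 4,000 cells per well and a 5 h rest at 37 C, HCT-116 cells carrying p53RE-bla received test chemicals in DMSO. Sixteen hours later at 37 C, CellTiter-Glo was added and luminescence recorded following 30 min at room temperature.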

[18] = biological target: Nuclear receptor subfamily 1 group I member 2 (Rattus norvegicus) (UniProt Q9R1A7); assay: qHTS assay for small molecule activators of the rat pregnane X receptor (rPXR) signaling pathway (AID 651751; call rule not given here; further: 0% is about no effect); details: rPXR reporter cells, luciferase (One-Glo), 24 h
Chain of Nuclear receptor subfamily 1 group I member 2 (Rattus norvegicus) (Q9R1A7 whole entry, looked up): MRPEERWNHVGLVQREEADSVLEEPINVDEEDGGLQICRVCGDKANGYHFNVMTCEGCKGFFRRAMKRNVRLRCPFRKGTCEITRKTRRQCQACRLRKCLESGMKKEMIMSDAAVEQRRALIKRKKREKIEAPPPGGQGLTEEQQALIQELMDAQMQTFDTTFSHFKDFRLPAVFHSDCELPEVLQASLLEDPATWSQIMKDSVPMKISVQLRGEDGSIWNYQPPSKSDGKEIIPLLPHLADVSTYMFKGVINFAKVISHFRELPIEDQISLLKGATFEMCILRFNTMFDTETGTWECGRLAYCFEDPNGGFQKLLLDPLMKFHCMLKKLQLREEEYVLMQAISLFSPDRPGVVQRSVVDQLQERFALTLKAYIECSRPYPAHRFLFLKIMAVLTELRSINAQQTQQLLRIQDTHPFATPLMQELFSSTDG

[19] = qHTS assay for small molecule activators of the human pregnane X receptor (PXR) signaling pathway (AID 720659; call rule not given here; further: 0% is about no effect); details: DPX-2 HepG2 CYP3A4-luciferase, 24 h; series mostly up to 92.3 µM

CC1CCC(C(C)C)C(O)C1 (centres undefined)
-16.3%: max response [6]
inactive: outcome [2] | outcome [3] | Potency [4] | outcome [5] | outcome [7] | max response [9] 5.79% | activity change % (negative = inhibition) [10] -1.02% | Potency [11] | activation [12] -2.43% | activation [13] -1.72% | max response [14] -0.619% | Potency [15] | max response [16] -1.68% | Potency [17] | max response [18] -4.79% | outcome [19]
-12.2%: max response [8]
8.18%: max response [1]
